Measurements as given in PubChem BioAssay (EPA / NIEHS).
Results filed as inconclusive are left out. Activity calls are given as the source filed them. The calls were made as follows, unless noted: active = hit-call score of the fitted dose curve at least 0.9, where 1 is the maximum; inconclusive = response in the unintended direction; inactive = score below 0.9.

Legend:
[1] = ATG_TGFb_CIS: Attagene CIS-FACTORIAL HepG2 Assay for human Transforming Growth Factor (TGF) (AID 2282967; active = hit-call score of the fitted dose curve at least 0.9, where 1 is the maximum; inactive = score below 0.9); settings: HepG2 Attagene CIS TGFb reporter, mRNA transcription; actives raise or lower the signal
In short: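 Transient MRTU transfection of HepG2 (FuGene 6). Dose 24 h. TriZol RNA, oligo(dT) RT, PCR, 6-FAM primer extension, HpaI cut, CE. Bidirectional fit, DMSO = baseline.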

[2] = ATG_VDRE_CIS: Attagene CIS-FACTORIAL HepG2 Assay for human Vitamin D Receptor Element (VDRE) (AID 2282968; active = hit-call score of the fitted dose curve at least 0.9, where 1 is the maximum; inactive = score below 0.9); settings: HepG2 VDRE cis-reporter transcription, actives raise or lower the signal
In short: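 Steps: transfect HepG2 with multiple reporter transcription units; dose chemicals 24 h; isolate RNA; RT-PCR; label with 6-FAM primer extension; HpaI digest; capillary electrophoresis. Curves fitted both directions against DMSO.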

[3] = target: X-box-binding protein 1 (Homo sapiens) (UniProt P17861); experiment: ATG_Xbp1_CIS: Attagene CIS-FACTORIAL HepG2 Assay for human X-box Binding Protein 1 (XBP1) (AID 2282972; active = hit-call score of the fitted dose curve at least 0.9, where 1 is the maximum; inactive = score below 0.9); settings: HepG2 XBP1 cis-element reporter, Attagene multiplex; actives raise or lower the signal
In short: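 Human hepatoma HepG2, cis-element reporter system, 24 h treatment; mRNA quantified by RT-PCR/CE fluorescence; fit relative to DMSO.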

[4] = target: Oxysterols receptor LXR-beta (Homo sapiens) (UniProt P55055); experiment: ATG_LXRb_TRANS: Attagene TRANS-FACTORIAL HepG2 Assay for human Liver X Receptor beta (LXRb) (AID 2282981); settings: HepG2 Attagene TRANS GAL4-LXRb reporter, mRNA
In short: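 Measures induction of a Gal4-driven reporter transcript in HepG2 cells expressing an exogenous LXRb-Gal4 fusion. Cells are exposed to compound for 24 h before RNA isolation and RT-PCR with capillary electrophoresis detection.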

[5] = target: Hepatocyte nuclear factor 4-alpha (Homo sapiens) (UniProt P41235); experiment: ATG_HNF4a_TRANS: Attagene TRANS-FACTORIAL HepG2 Assay for human Hepatocyte Nuclear Factor 4 alpha (HNF4a) (AID 2282982); settings: HepG2 HNF4a transactivation reporter, mRNA readout
In short: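 In this trans-factorial format, a chimeric HNF4a-GAL4 fusion drives a GAL4-UAS reporter in transfected HepG2 liver cells. After 24 h treatment, reporter mRNA induction is measured by RT-PCR with capillary electrophoresis, relative to DMSO.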

[6] = ATG_M_06_TRANS: Attagene TRANS-FACTORIAL HepG2 Assay for M06 Transcription Factor (Internal Marker) (AID 2282983); settings: HepG2 Attagene TRANS M06 internal marker reporter
In short: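 mRNA levels of a reporter transcript, quantified as FAM fluorescence on capillary electrophoresis, served as readout. HepG2 cells expressing exogenous GAL4-chimera reporter constructs were exposed for 24 h. Gain of signal over DMSO was evaluated.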

[7] = ATG_M_32_TRANS: Attagene TRANS-FACTORIAL HepG2 Assay for M32 Transcription Factor (Internal Marker) (AID 2282984); settings: HepG2 Attagene TRANS M32 internal marker reporter
In short: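 After 24 h dosing of transfected HepG2 cells, total RNA was reverse-transcribed, reporter sequences PCR-amplified, 6-FAM labelled by primer extension and HpaI-digested before capillary electrophoresis. Signal increase over DMSO was fitted.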

[8] = target: Transcriptional activator Myb (Homo sapiens) (UniProt P10242); experiment: ATG_Myb_CIS: Attagene CIS-FACTORIAL HepG2 Assay for human Myeloblastosis (Myb) Proto-Oncogene Transcription Factor (AID 2282986; active = hit-call score of the fitted dose curve at least 0.9, where 1 is the maximum; inactive = score below 0.9); settings: HepG2 Attagene CIS-FACTORIAL Myb reporter transcription; actives raise or lower the signal
In short: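 Multiplexed cis-reporter system in HepG2: transient transfection, 24 h treatment, mRNA readout by RT-PCR and capillary electrophoresis. Both increases and decreases are scored versus DMSO negative control.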

[9] = target: Nuclear respiratory factor 1 (Homo sapiens) (UniProt Q16656); experiment: ATG_NRF1_CIS: Attagene CIS-FACTORIAL HepG2 Assay for human Nuclear Respiratory Factor 1 (NRF1) Orphan Gene (AID 2282987; active = hit-call score of the fitted dose curve at least 0.9, where 1 is the maximum; inactive = score below 0.9); settings: HepG2 NRF1 cis-element reporter, Attagene multiplex; actives raise or lower the signal
In short: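 Endogenous factor activity was captured via cis-element-driven reporter transcripts in HepG2 cells. Following 24 h chemical treatment, transcripts were quantified by RT-PCR and capillary electrophoresis.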

[10] = target: Estrogen-related receptor gamma (Homo sapiens) (UniProt P62508); experiment: ATG_ERRg_TRANS: Attagene TRANS-FACTORIAL HepG2 Assay for human Estrogen-Related Receptor gamma (ERRg) (AID 2282977); settings: HepG2 Attagene TRANS reporter, ERRg transactivation;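 also: hits increase reporter signal over DMSO so potencies reflect activators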
In short: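 Exogenous NR-Gal4 chimera activity measured as reporter transcript induction after 24 h in transiently transfected HepG2 cells. RNA reverse-transcribed, PCR-amplified, 6-FAM-labelled and resolved by capillary electrophoresis; increase over DMSO baseline.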

[11] = target: Glucocorticoid receptor (Homo sapiens) (UniProt P04150); experiment: ATG_GR_TRANS: Attagene TRANS-FACTORIAL HepG2 Assay for human Glucocorticoid Receptor (GR) (AID 2282978); settings: HepG2 Attagene TRANS GR reporter, mRNA transcription;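 also: activators score as hits since higher reporter transcript over DMSO is fitted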
In short: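 HepG2 transient transfection, multiple reporter units, GAL4-UAS under NR-GAL4 chimera control. 24 h treatment. Reporter mRNA by RT-PCR/CE fluorescence, DMSO as negative control.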

[12] = target: Bile acid receptor (Homo sapiens) (UniProt Q96RI1); experiment: ATG_FXR_TRANS: Attagene TRANS-FACTORIAL HepG2 Assay for Farnesoid X Receptor (FXR) (AID 2282979); settings: HepG2 Attagene TRANS FXR-GAL4 reporter transcription;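 also: hits raise reporter mRNA above DMSO so AC50 marks FXR activation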
In short: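 HepG2 cells were transiently transfected with GAL4-UAS reporters driven by chimeric NR-Gal4 proteins and dosed for 24 h. Reporter mRNA was quantified by RT-PCR, fluorescent labelling, HpaI digestion and capillary electrophoresis, with gain of signal scored versus DMSO.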

[13] = target: Nuclear receptor subfamily 4 group A member 2 (Homo sapiens) (UniProt P43354); experiment: ATG_NURR1_TRANS: Attagene TRANS-FACTORIAL HepG2 Assay for human Nuclear Receptor Related Protein 1 (NURR1) (AID 2282985); settings: HepG2 Attagene TRANS reporter, mRNA readout
In short: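 Chimeric NR-Gal4 fusion activity measured in HepG2 after 24 h treatment. Reporter transcripts detected by RT-PCR and capillary electrophoresis fluorescence; positive-direction curve fitting against DMSO.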

[14] = target: Estrogen receptor (Homo sapiens) (UniProt P03372); experiment: ATG_ERa_TRANS: Attagene TRANS-FACTORIAL HepG2 Assay for human Estrogen Receptor alpha (ERa) (AID 2282970); settings: HepG2 Attagene TRANS ERa GAL4 reporter, mRNA
In short: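 Gal4-fusion ERa transactivation, measured as reporter transcript level in transiently transfected HepG2 cells. Exposure 24 h; RT-PCR plus capillary electrophoresis with fluorescence detection.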

[15] = ATG_GAL4_TRANS: Attagene TRANS-FACTORIAL HepG2 Assay for GAL4 (Internal Marker) (AID 2282976); settings: HepG2 Attagene TRANS GAL4 internal marker reporter
In short: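 Background-control readout: GAL4-UAS reporter transcript in transiently transfected HepG2 cells after 24 h compound exposure. Measured by RT-PCR, 6-FAM primer extension, HpaI digest and capillary electrophoresis; gain-of-signal fit versus DMSO.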

[16] = ATG_M_19_TRANS: Attagene TRANS-FACTORIAL HepG2 Assay for M19 Transcription Factor (Internal Marker) (AID 2282974); settings: HepG2 Attagene TRANS-FACTORIAL M19 internal marker reporter
In short: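 Gain-of-signal in reporter mRNA, relative to DMSO, was scored from capillary electrophoresis fluorescence. HepG2 cells carried transiently transfected multiple reporter transcription units and were incubated with test chemicals for 24 h.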

[17] = target: Steroid hormone receptor ERR1 (Homo sapiens) (UniProt P11474); experiment: ATG_ERRa_TRANS: Attagene TRANS-FACTORIAL HepG2 Assay for human Estrogen-Related Receptor alpha (ERRa) (AID 2282971); settings: HepG2 Attagene TRANS reporter, ERRa transactivation
In short: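 HepG2 cells transiently transfected with GAL4-UAS reporter units and chimeric NR-Gal4 constructs; after 24 hour compound incubation, reporter mRNA quantified by RT-PCR, fluorescent labelling and capillary electrophoresis, gain of signal versus DMSO.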

[18] = target: Oxysterols receptor LXR-alpha (Homo sapiens) (UniProt Q13133); experiment: ATG_LXRa_TRANS: Attagene TRANS-FACTORIAL HepG2 Assay for human Liver X Receptor alpha (LXRa) (AID 2282980); settings: HepG2 Attagene TRANS reporter, LXRa transactivation
In short: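 HepG2 cells transiently transfected with GAL4-UAS reporter units for chimeric NR-Gal4 proteins, exposed to chemicals for 24 h. Reporter mRNA quantified by RT-PCR and capillary electrophoresis; gain of signal fitted relative to DMSO.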

[19] = target: Nuclear receptor subfamily 1 group I member 3 (Homo sapiens) (UniProt Q14994); experiment: ATG_CAR_TRANS: Attagene TRANS-FACTORIAL HepG2 Assay for human Constitutive Androstane Receptor (CAR) (AID 2282969); settings: HepG2 Attagene TRANS-FACTORIAL CAR reporter;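 also: activators raise reporter mRNA above DMSO so AC50 marks induction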
In short: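 Steps: transient transfection of HepG2 with multiple GAL4-UAS reporter units; 24 h compound incubation; RNA isolation, RT-PCR, 6-FAM primer extension, HpaI digest; capillary electrophoresis. Gain-of-signal relative to DMSO negative control.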

Measured: AC50

Chain of X-box-binding protein 1 (Homo sapiens) (P17861 whole entry, looked up): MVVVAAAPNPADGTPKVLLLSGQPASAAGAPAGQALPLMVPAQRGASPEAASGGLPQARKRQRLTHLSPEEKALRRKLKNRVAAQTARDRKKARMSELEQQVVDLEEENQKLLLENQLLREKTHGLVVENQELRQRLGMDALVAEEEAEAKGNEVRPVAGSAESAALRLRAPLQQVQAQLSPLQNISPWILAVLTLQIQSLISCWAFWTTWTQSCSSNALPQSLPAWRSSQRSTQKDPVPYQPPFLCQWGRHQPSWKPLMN
Chain of Nuclear respiratory factor 1 (Homo sapiens) (Q16656 whole entry, looked up): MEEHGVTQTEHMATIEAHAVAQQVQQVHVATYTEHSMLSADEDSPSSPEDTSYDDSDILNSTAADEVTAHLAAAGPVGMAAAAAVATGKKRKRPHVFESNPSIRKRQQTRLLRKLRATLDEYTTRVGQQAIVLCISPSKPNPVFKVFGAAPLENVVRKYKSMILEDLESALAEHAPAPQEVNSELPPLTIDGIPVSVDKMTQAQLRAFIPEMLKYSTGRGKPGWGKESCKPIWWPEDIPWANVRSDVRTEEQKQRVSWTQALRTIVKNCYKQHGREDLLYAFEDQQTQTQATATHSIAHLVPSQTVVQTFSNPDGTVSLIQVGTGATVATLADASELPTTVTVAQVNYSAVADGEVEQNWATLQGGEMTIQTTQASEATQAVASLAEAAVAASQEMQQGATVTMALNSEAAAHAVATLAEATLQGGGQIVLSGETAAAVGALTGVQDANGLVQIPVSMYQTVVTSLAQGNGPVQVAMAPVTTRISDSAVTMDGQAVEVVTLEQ
Chain of Oxysterols receptor LXR-alpha (Homo sapiens) (Q13133 whole entry, looked up, the tested form may be a part): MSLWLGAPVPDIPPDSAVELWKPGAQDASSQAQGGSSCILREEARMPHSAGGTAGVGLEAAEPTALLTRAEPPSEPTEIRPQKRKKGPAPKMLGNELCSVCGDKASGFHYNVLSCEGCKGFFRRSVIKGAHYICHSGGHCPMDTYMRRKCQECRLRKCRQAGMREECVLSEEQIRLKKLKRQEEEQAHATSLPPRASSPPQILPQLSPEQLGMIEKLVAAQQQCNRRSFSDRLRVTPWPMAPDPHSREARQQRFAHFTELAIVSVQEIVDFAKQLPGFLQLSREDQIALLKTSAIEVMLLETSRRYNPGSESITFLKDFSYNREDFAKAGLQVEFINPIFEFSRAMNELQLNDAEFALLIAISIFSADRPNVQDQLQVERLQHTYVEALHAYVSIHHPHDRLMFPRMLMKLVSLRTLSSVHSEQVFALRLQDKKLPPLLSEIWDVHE
Chain of Estrogen receptor (Homo sapiens) (P03372 whole entry, looked up, the tested form may be a part): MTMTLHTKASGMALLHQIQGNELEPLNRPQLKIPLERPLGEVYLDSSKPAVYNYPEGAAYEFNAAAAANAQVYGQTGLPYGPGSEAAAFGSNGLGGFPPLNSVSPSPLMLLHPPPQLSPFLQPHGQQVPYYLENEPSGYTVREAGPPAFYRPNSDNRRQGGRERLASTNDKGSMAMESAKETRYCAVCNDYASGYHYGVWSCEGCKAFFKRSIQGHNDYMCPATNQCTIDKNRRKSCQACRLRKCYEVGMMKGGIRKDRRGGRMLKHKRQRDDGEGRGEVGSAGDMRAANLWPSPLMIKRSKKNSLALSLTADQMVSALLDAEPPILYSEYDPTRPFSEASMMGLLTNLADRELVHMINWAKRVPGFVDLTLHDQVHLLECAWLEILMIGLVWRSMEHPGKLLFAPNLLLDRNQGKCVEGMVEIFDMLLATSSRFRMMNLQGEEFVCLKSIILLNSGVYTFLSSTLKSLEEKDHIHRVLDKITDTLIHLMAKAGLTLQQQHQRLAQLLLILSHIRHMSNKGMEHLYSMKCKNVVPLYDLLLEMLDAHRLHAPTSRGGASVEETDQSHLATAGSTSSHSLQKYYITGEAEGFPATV
Chain of Bile acid receptor (Homo sapiens) (Q96RI1 whole entry, looked up, the tested form may be a part): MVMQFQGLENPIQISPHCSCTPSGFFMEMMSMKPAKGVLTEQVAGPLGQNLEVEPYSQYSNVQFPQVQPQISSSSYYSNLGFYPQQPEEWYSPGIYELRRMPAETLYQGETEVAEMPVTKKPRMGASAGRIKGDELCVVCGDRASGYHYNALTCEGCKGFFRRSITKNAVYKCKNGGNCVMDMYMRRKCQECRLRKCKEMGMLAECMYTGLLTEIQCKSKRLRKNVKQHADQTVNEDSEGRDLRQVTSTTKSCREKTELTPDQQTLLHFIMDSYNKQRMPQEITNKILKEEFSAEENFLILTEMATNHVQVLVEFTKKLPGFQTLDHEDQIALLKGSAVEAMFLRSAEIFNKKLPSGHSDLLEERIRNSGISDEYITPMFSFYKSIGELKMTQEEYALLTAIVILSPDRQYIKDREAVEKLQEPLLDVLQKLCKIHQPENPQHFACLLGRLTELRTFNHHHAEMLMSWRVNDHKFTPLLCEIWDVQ
Chain of Transcriptional activator Myb (Homo sapiens) (P10242 whole entry, looked up): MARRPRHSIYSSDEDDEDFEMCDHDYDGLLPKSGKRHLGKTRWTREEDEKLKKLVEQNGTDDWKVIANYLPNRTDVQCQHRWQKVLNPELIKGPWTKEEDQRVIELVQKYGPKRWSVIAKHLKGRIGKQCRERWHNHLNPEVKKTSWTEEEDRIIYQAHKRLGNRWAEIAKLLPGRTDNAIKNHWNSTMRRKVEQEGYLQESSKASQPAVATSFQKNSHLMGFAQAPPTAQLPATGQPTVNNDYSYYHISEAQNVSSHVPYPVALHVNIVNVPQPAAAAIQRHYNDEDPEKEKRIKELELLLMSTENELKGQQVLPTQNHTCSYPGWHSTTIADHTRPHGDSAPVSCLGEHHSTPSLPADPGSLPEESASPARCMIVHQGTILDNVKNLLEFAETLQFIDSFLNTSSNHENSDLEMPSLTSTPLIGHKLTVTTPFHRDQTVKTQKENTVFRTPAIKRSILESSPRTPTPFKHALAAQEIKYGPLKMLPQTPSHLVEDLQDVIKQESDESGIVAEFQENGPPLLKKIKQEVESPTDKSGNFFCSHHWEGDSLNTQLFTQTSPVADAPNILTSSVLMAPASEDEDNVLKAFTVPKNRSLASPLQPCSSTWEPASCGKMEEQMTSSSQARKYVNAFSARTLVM
Chain of Hepatocyte nuclear factor 4-alpha (Homo sapiens) (P41235 whole entry, looked up, the tested form may be a part): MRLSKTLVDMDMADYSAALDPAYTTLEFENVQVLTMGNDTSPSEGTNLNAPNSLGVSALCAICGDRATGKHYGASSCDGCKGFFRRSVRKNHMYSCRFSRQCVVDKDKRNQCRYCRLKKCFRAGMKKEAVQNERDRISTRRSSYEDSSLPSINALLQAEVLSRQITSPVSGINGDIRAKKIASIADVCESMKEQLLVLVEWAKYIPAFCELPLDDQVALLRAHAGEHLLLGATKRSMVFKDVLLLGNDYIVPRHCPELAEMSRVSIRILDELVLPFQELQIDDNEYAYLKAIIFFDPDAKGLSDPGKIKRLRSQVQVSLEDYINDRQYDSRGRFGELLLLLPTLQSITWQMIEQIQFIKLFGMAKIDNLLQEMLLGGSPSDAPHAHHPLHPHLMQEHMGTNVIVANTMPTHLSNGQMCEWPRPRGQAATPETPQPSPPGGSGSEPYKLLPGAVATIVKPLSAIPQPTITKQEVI
Chain of Nuclear receptor subfamily 4 group A member 2 (Homo sapiens) (P43354 whole entry, looked up, the tested form may be a part): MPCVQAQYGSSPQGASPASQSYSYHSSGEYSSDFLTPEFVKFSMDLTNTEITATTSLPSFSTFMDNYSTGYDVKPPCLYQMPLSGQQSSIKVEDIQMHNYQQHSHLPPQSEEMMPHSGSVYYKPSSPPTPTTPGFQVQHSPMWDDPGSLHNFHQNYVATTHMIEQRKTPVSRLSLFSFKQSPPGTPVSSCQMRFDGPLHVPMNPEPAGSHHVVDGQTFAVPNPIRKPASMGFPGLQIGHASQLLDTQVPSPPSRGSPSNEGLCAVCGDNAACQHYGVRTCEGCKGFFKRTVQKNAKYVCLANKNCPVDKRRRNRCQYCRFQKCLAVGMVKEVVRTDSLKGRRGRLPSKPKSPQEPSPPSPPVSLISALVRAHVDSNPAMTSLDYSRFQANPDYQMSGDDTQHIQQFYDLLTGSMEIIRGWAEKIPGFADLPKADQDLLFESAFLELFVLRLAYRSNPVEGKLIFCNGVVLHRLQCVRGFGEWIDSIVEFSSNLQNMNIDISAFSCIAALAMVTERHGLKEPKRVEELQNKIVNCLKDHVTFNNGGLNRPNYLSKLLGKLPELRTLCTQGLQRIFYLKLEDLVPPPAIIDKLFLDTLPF
Chain of Glucocorticoid receptor (Homo sapiens) (P04150 whole entry, looked up, the tested form may be a part): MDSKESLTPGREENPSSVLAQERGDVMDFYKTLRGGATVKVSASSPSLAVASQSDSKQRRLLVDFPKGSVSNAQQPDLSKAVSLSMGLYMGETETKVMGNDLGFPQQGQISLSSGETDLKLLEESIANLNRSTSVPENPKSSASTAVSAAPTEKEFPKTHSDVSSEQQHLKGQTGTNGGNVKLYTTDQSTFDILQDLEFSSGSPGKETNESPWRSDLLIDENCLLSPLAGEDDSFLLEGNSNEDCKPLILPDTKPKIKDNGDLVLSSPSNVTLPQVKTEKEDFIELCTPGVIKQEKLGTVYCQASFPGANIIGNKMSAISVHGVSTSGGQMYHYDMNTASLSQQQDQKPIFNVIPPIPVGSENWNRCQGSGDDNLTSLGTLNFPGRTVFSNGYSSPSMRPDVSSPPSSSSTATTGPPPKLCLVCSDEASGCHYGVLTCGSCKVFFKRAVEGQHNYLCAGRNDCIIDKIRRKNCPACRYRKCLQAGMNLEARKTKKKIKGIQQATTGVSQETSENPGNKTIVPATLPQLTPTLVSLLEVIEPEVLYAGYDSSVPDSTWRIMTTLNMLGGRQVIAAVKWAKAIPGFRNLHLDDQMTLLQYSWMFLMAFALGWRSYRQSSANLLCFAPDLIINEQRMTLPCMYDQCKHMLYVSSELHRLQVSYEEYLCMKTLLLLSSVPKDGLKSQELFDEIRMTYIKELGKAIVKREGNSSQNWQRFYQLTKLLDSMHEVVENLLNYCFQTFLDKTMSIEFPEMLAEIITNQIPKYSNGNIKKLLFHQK

C=CC(=O)OCCOC(=O)C=C
active: [2] 10.5 µM
inactive: [1] | [3] | [4] | [5] | [6] | [7] | [8] | [9]

Nc1ccc(Cl)cc1Cl
inactive: [3] | [10] | [11] | [12] | [4] | [6] | [7] | [13] | [9]

CCCCC(CC)COCC1CO1 (stereo unspecified)
not listed: [4] | [12] | [13] | [16] | [17] | [18] | [19]
inactive: all other assays above

Clc1nc2ccccc2s1
inactive: [1] | [2] | [3] | [15] | [5] | [6] | [7] | [13] | [8] | [9]

CCCCCCCC(C)=O
not listed: [10] | [11] | [12] | [13] | [14] | [17] | [18] | [19]
inactive: all other assays above

Nc1cccc(C(F)(F)F)c1
not listed: [1] | [2] | [5] | [11] | [15] | [16] | [19]
inactive: all other assays above

CC(=O)OCC(C)OC(C)=O (stereo unspecified)
inactive: [1] | [2] | [3] | [12] | [18] | [4] | [6] | [7] | [8] | [9]

C=C[C@](C)(O)CC[C@@H]1[C@@]2(C)CCCC(C)(C)[C@@H]2CC[C@@]1(C)O
not listed: [4] | [5] | [10] | [15] | [16] | [17] | [19]
inactive: all other assays above

Nc1ccc(-c2ccc(F)cc2)cc1
active: [14] 26.9 µM
inactive: [1] | [2] | [3] | [16] | [10] | [12] | [5] | [7] | [8] | [9]

CCOC(=O)Cc1cccc2ccccc12
not listed: [5] | [6] | [12] | [13] | [15] | [17] | [19]
inactive: all other assays above

C=C(C)[C@H]1CC=C(C)CC1
inactive: [1] | [19] | [14] | [3] | [15] | [4] | [6] | [13] | [8] | [9]

O=CC1CC1
inactive: [1] | [2] | [3] | [16] | [15] | [18] | [7] | [8] | [9]

O=c1c2ccccc2nnn1CCl
not listed: [10] | [11] | [12] | [13] | [16] | [17] | [18]
inactive: all other assays above

Oc1ccc(Cl)cc1Cc1cc(Cl)ccc1O
active: [1] 11.1 µM | [2] 7 µM | [3] 6.64 µM
inactive: [14] | [11] | [12] | [4] | [6] | [8] | [9]

CN(C)c1ccc(N=Nc2ccccc2C(=O)O)cc1
active: [2] 16.4 µM | [3] 9.33 µM | [8] 25.3 µM
inactive: [1] | [14] | [4] | [6] | [7] | [13] | [9]

C=CCCCCCCCCC(=O)OCCCC
not listed: [5] | [6] | [10] | [11] | [15] | [17] | [18]
inactive: all other assays above

COC=O
inactive: [1] | [3] | [18] | [5] | [6] | [7] | [8] | [9]

c1ccc(-c2ccccn2)nc1
not listed: [5] | [7] | [12] | [15] | [16] | [17] | [19]
inactive: all other assays above

CCCCCCCCC(=O)OCC
not listed: [4] | [6] | [12] | [17] | [18] | [19]
inactive: all other assays above

C=CC(C)(CCC=C(C)C)OC(=O)CC(C)C (stereo unspecified)
not listed: [5] | [6] | [10] | [12] | [15] | [16] | [17]
inactive: all other assays above
